Source: PubChem
TDP1 cell noCPT: qHTS for Inhibitors of human tyrosyl-DNA phosphodiesterase 1 (TDP1): qHTS in cells in absence of CPT; DT40 Tdp1-/- hTDP1 cells, no CPT, ATP luminescence, 48 h; Potency, µM (highest dose often 46.2 µM), for the others: at the top dose activity change, negative = growth inhibition, actives largely listed as inhibitors; 15% of 420,000 active; AID 686978, 2013; also: potency is read from the fitted curve at half-maximal effect; nearly all actives have a fitted effect of over 55% in size
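Seeded 400 DT40-hTDP1 cells/well (vehicle DMSO, no 20 nM CPT); pinned compounds; ≥48 hr at 37 °C; CellTiter-Glo luminescence as viability measure.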
IL1B secr inh: inflammasome signaling inhibition, IL-1 beta readout | THP-1 LPS/ATP IL-1B secretion, AlphaLISA, 16 h; stronger effect = lower value | activity change, % at 57.5 µM | 4.7% of 360,000 active | AID 743279; in the data active = activity change below about -50%; inconclusive = mostly about -30% to -49%
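Secreted IL-1B measured by AlphaLISA bead assay after 16 h compound exposure of THP-1 cells; compounds (final up to 57.5 uM) added 1 h before LPS (250 ng/mL) and ATP (1.25 mM) stimulation; lower signal means less secretion.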
HT1080 IDH1KD tx: toxicity to HT-1080 IDH1 knockdown cells (counter line); HT-1080 IDH1 knockdown viability, ATP luminescence, 48 h; Potency, µM (top dose mostly 46.1 µM), for the others: top-dose activity, negative = toxicity, hits mostly cytotoxic; 2% of 360,000 active;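 also: potency is read from the fitted curve at half-maximal effect; 0% = DMSO wells and -100% = cell-free medium wells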
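Cytotoxicity counter-line: IDH1KD HT-1080, 48 h, CellTiter-Glo. Curves classed by r2, magnitude and activity.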
DT40 TDP1 CPT: DT40-hTDP1 cell growth loss with CPT | chicken DT40 Tdp1-/-;hTDP1 cells + 20 nM CPT, ATP luminescence, 48 h | Potency, µM (top dose mostly 46.2 µM), inactives show top-dose activity change, negative = growth inhibition, hits mostly inhibitors | 12% of 420,000 active | AID 686979; also: potency is read from the fitted curve at half-maximal effect; nearly all actives have a fitted effect of over 55% in size
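Chicken DT40 Tdp1-/- cells complemented with human TDP1, 400 cells/well, exposed to compounds plus 20 nM camptothecin for at least 48 h at 37 C; viability read as ATP content by CellTiter-Glo luminescence.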
HT1080NT lethal: kills 2HG-producing HT-1080-NT fibrosarcoma cells. HT-1080-NT fibrosarcoma viability, CellTiter-Glo ATP luminescence, 48 h. Potency, µM (doses to about 46.1 µM), inactives show at the top dose activity, negative = less viability, actives largely listed as cytotoxic. 1.6% of 360,000 active;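 also: NT is the 2HG producing partner of a matched IDH1 knockdown line; potency is read from the fitted curve at half-maximal effect; 0% = DMSO-treated cells and -100% = media-only wells without cells; nearly all actives have a fitted effect of over 55% in size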
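Toxicity toward the 2HG-producing NT line was scored as %Activity, normalised to DMSO and no-cell wells, from CellTiter-Glo luminescence after 48 hours' treatment.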
* = called active by the depositor; [ ] = remark or other dose. Compounds with a hit are over-represented: about 19% of the library has one in this group of screens. Unless noted, calls follow the shape of the dose curve; as a rule, active = well fitted curve in the direction sought with a large enough effect; inconclusive = small, poorly fitted or top-dose-only effect, or another doubt; inactive = no such curve, though single readings can be large; an effect the other way counts as inactive or inconclusive. Unless noted, % is scaled to controls: 0 for no effect and ±100 for the full control effect.

What do the screens show for `COC(=O)[C@]12CCCCC=C1N(CCc1ccc(OC)c(OC)c1)C(=O)[C@H](CC(=O)NCc1cccc(C(F)(F)F)c1)C2`?
TDP1 cell noCPT: 16µM*; IL1B secr inh: -5; HT1080 IDH1KD tx: inconclusive; DT40 TDP1 CPT: inconclusive; HT1080NT lethal: inconclusive

What do the screens show for `CCOC(=O)Cn1c(C)cc(COC)c(C#N)c1=O`?
TDP1 cell noCPT: 5.2µM*; IL1B secr inh: -4; HT1080 IDH1KD tx: -1%; DT40 TDP1 CPT: -2%; HT1080NT lethal: 17%

Results for CCCNC(=S)NC1CCCC1 ?
TDP1 cell noCPT: inconclusive; IL1B secr inh: -9; HT1080 IDH1KD tx: inconclusive; DT40 TDP1 CPT: -22%; HT1080NT lethal: inconclusive

How did COc1cc(/C=N/N=C2\CC3CCC2(C)C3(C)C)ccc1O (stereo not drawn) do in these assays?
TDP1 cell noCPT: 0%; IL1B secr inh: -13; HT1080 IDH1KD tx: -1%; DT40 TDP1 CPT: -10%; HT1080NT lethal: -19%

How did Clc1ccc(-c2ccc(/C=N/Nc3nncc(-c4ccccc4)n3)o2)cc1 do in these assays?
TDP1 cell noCPT: inconclusive; IL1B secr inh: 18; HT1080 IDH1KD tx: 11%; DT40 TDP1 CPT: inconclusive; HT1080NT lethal: 43%

What do the screens show for `CC(C)(C)NC(=O)C[C@H]1C[C@H](C(=O)N2CCCCC2)[C@@]2(C)c3[nH]c4cc(-c5ccco5)ccc4c3CCN2C1=O`?
TDP1 cell noCPT: 26µM*; IL1B secr inh: 1; HT1080 IDH1KD tx: -17%; DT40 TDP1 CPT: inconclusive; HT1080NT lethal: -21%

How did Cn1c(CNC2CCCCC2)c(C#N)c2ccccc21 do in these assays?
TDP1 cell noCPT: -10%; IL1B secr inh: 5; HT1080 IDH1KD tx: -6%; DT40 TDP1 CPT: -20%; HT1080NT lethal: -2%

How did C[C@H](CO)N1C[C@H](C)[C@@H](CN(C)Cc2ccc(Cl)c(Cl)c2)Oc2c(NC(=O)CCC(F)(F)F)cccc2C1=O do in these assays?
TDP1 cell noCPT: 12µM*; IL1B secr inh: -70*; HT1080 IDH1KD tx: -14%; DT40 TDP1 CPT: 18µM*; HT1080NT lethal: -24%

How did O=C(COc1ccc(C(=S)N2CCOCC2)cc1Cl)Nc1ccccc1Cl do in these assays?
TDP1 cell noCPT: -19%; IL1B secr inh: 0; HT1080 IDH1KD tx: 13%; DT40 TDP1 CPT: -22%; HT1080NT lethal: 16%

How did CCOc1ccccc1N1CCN(C(=O)c2ccc3[nH]c4c(c3c2)CCCC4)CC1 do in these assays?
TDP1 cell noCPT: inconclusive; IL1B secr inh: inconclusive; HT1080 IDH1KD tx: inconclusive; DT40 TDP1 CPT: 21µM*; HT1080NT lethal: inconclusive

Results for C#CCOc1nc2c(c(=O)n(C)c(=O)n2C)n1Cc1ccccc1 ?
TDP1 cell noCPT: 12µM*; IL1B secr inh: 0; HT1080 IDH1KD tx: -9%; DT40 TDP1 CPT: 12µM*; HT1080NT lethal: -12%

How did N#CCSc1nc2c(cc1C#N)CCCC2 do in these assays?
TDP1 cell noCPT: inconclusive; IL1B secr inh: 17; HT1080 IDH1KD tx: 19%; DT40 TDP1 CPT: -17%; HT1080NT lethal: 11%

Results for NC(=O)c1ccc(NC(=O)COC(=O)CCN=C2NS(=O)(=O)c3ccccc32)cc1 ?
TDP1 cell noCPT: 16%; IL1B secr inh: 0; HT1080 IDH1KD tx: 8%; DT40 TDP1 CPT: -1%; HT1080NT lethal: 5%

What do the screens show for `CCOc1ccc2[nH]c(=O)c(CN(Cc3ccccc3OC)C(=O)c3ccccc3)cc2c1`?
TDP1 cell noCPT: 3.3µM*; IL1B secr inh: -10; HT1080 IDH1KD tx: inconclusive; DT40 TDP1 CPT: 6.5µM*; HT1080NT lethal: -7%

How did O=c1c2ccccc2nc(/C=C/c2c[nH]c3ccccc23)n1CCO do in these assays?
TDP1 cell noCPT: 6.5µM*; IL1B secr inh: -92*; HT1080 IDH1KD tx: inconclusive; DT40 TDP1 CPT: 4.6µM*; HT1080NT lethal: inconclusive

How did Cc1ccc(-c2csc(NC(=O)c3ccccc3F)c2C(=O)O)cc1 do in these assays?
TDP1 cell noCPT: 21µM*; IL1B secr inh: -20; HT1080 IDH1KD tx: -9%; DT40 TDP1 CPT: inconclusive; HT1080NT lethal: -28%

How did CC(C)(C)C1CCc2onc(C(=O)NC3CCCC3)c2C1 (stereo not drawn) do in these assays?
TDP1 cell noCPT: inconclusive; IL1B secr inh: -9; HT1080 IDH1KD tx: -8%; DT40 TDP1 CPT: inconclusive; HT1080NT lethal: inconclusive
